Bioassay records: PubChem BioAssay, National Center for Advancing Translational Sciences (NCATS)
Compounds with a hit are over-represented: about 3.8% of the library has one in this group of screens.
ATXN2 expr inh – ATXN2 expression inhibition; HEK-293 ATXN2-luciferase reporter, luminescence, 24 h; Potency, µM (series often up to 57 µM), for inactives: at the top dose activity change, negative = inhibition, most hits filed as inhibitors; hit rate 0.72% among 360,000; also: % is scaled to controls: 0 for no effect and ±100 for the full control effect; nearly all actives have a fitted effect of over 55% in size
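qHTS (up to 57 uM final) was run with 24 h compound exposure of reporter cells at 37 °C. Each well was multiplexed: SteadyGlo luminescence measured ATXN2-luciferase expression after a fluorogenic Gly-Phe-AFC viability readout (25 uM final).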
S2 tox – reduces viability in counter-screen for ATXN expression inhibitors. Potency, µM (titrated, usually from 56.7 µM), hits mostly cytotoxic. AID 651635. S2 cells (HEK-293 line with an ATXN2-luciferase reporter) viability, CellTiter-Fluor protease fluorescence, 24 h. hit rate 0.49% among 400,000; also: nearly all actives have a fitted effect of over 40% in size
TGFb SMAD3 inh – blocks TGF-b signaling; AID 588855; hit rate 1.2% among 410,000; Potency, µM (highest dose often 46.1 µM), for inactives: at the top dose activity, negative = inhibition, usual class: inhibitors; HepG2 CAGA-GFP TGF-b/SMAD3 reporter, GFP fluorescence, 18 h; TGF-beta stimulated, 500 pg/mL final; also: % is scaled to controls: 0 for no effect and ±100 for the full control effect; nearly all actives have a fitted effect of over 65% in size
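Per well, imaged GFP fluorescence of HEPG2 CAGA-GFP cells gives the signal; cells get compound, then TGF-beta (500 pg/mL final), 18 h at 37 degrees C; %Activity versus -TGF-beta and +DMSO controls.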
HT1080 IDH1KD tx – kills HT-1080 cells with IDH1 knockdown. hit rate 2% among 360,000. HT-1080 IDH1 knockdown viability, ATP luminescence, 48 h. Potency, µM (top dose mostly 46.1 µM), for the others: at the highest dose activity, negative = toxicity, most hits filed as cytotoxic. AID 686971;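 also: 0% = DMSO wells and -100% = cell-free medium wells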
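Assay cells: HT-1080 with IDH1 knockdown, 750 per well, RPMI/5% FBS. Exposure: 48 h at 37 °C following 2 h pre-incubation. Read: CellTiter-Glo luminescence; fitted concentration-response, curve class assigned.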
HT1080NT lethal – kills 2HG-producing HT-1080-NT fibrosarcoma cells | HT-1080-NT fibrosarcoma viability, CellTiter-Glo ATP luminescence, 48 h | Potency, µM (series often up to 46.1 µM), inactives show at the top dose activity, negative = less viability, actives largely listed as cytotoxic | hit rate 1.6% among 360,000;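 also: NT is the 2HG producing partner of a matched IDH1 knockdown line; 0% = DMSO-treated cells and -100% = media-only wells without cells; nearly all actives have a fitted effect of over 55% in size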
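Toxicity toward the 2HG-producing NT line was scored as %Activity, normalised to DMSO and no-cell wells, from CellTiter-Glo luminescence after 48 hours' treatment.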
HepG2 tox – counter-screen for TGF-b inhibitors: cytotoxicity in HepG2 cells; HepG2 CAGA-GFP viability, ATP luminescence, 18 h; Potency, µM (highest dose often 46.1 µM), without a hit: at the highest dose activity change, negative = cytotoxicity, hits mostly cytotoxic; hit rate 0.76% among 410,000; AID 588856
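HepG2 CAGA-GFP cells (1000/well, DMEM with 1% FBS) received compound, then TGF-beta at 500 pg/mL final, and were incubated 18 hours at 37 degrees C. Viability was read by CellTiter-Glo luminescence. Media-only wells were set as complete cell-killing and DMSO as no toxicity.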
An asterisk follows results filed as active; i = inactive; ? = inconclusive; · = no result shown; ! = not active in a repeat. Calls follow the shape of the dose curve; as a rule, active = well fitted curve in the direction sought with a large enough effect; inconclusive = small, poorly fitted or top-dose-only effect, or another doubt; inactive = no such curve, though single readings can be large; an effect the other way counts as inactive or inconclusive. Potency is read from the fitted curve at half-maximal effect.

SMILES	ATXN2 expr inh	S2 tox	TGFb SMAD3 inh	HT1080 IDH1KD tx	HT1080NT lethal	HepG2 tox
CCOc1ccccc1-n1c(CN2CCN(C(=O)c3ccco3)CC2)nc2ccccc2c1=O	-18.6%	i	18.0%	10µM*	5.62µM*	7.7%
Cc1ccc(C(=O)Nc2cccc3ccccc23)o1	16.3%	i	7.1%	12.6%	12.2%	-27.1%
CSc1nc2ccccc2cc1/C=C(\C#N)c1ccccc1	-29.5%	i	-3.1%	18.4µM*	?	-4.1%
C/C(=N\NC(=O)c1ccc(-c2ccccc2)cc1)C1C(=O)c2ccccc2C1=O	?	?	12.6µM*	-7.2%	-14.7%	-89.3%
CC[C@H](C)[C@H](N)C(=O)O	20.2%	i	·	·	·	·
Cc1nn(C)c2ncc(C(=O)c3cc(F)ccc3O)cc12	5.7%	i	?	-8.5%	-2.2%	-11.3%
c1csc(CNc2ncnc3sccc23)c1	-14.2%	i	-19.6%	25.9µM*	-8.8%	0.8%
CCOC(=O)C(C)Oc1cccc2c(=O)n(CC(=O)NCCc3ccccc3)ccc12 (stereo not drawn)	-6.8%	i	-11.5%	-8.4%	-1.4%	-24.8%
Nc1nc2c(Br)ccc(Br)c2cc1C(=O)NCc1cccc2ccccc12	-2.6%	?	·	16.4µM*	-20.4%	·
Cc1ccc(Cl)cc1NS(=O)(=O)c1ccc2oc(=O)c3ncn(C)c3c2c1	·	·	15.8µM*	·	·	10µM*
Cc1ccc2c(c1)C(c1ccc(F)cc1)N(C(=O)COc1ccc(Cl)cc1Cl)CC(=O)N2 (stereo not drawn)	?	?	?	·	·	-37.0%
COc1cc2c(oc(=O)c3cc(C)cc(OC)c32)c2c(C3OC(C)C(O)C(C)(O)C3O)ccc(O)c12 (stereo not drawn)	0.0%	?	7.08µM*	?	?	2.2%
Cc1ccc(-n2c(SCC(=O)N3CCCc4ccccc43)nc3c([nH]c4ccccc43)c2=O)cc1	·	·	-15.1%	·	·	0.9%
CN(C)S(=O)(=O)c1cccc(NC(=O)CSc2cccc3cccnc23)c1	?	·	?	?	18.4µM*	15.8µM*
COc1cccc(NC(=O)Nc2ccc3nc(N4CCN(C)CC4)cc(C)c3c2)c1	-33.5%	?	?	·	·	-94.9%
COC(=O)[C@]1(C)CCC[C@@]2(C)C3CC[C@@]4(C)C[C@]3(CCC21)CC(=O)N4 (stereo partly drawn)	-1.1%	i	-37.8%	9.8%	5.2%	-15.3%
Cc1ccccc1Nc1nc(Nc2ccccc2C)nc(SC2=NCCS2)n1	?	?	?	?	?	-22.0%
C=C1C(=O)[C@]23C[C@H]1CC[C@H]2[C@]1(C)[C@@H](OC(C)=O)CC[C@@](C)(C(=O)O)[C@H]1C[C@@H]3O	3.16µM*	·	5.62µM*	5.8µM*	6.51µM*	-79.4%
Cc1cc(C)cc(C(=O)NC(=S)Nc2ccc(-c3cc4ccccc4oc3=O)cc2)c1	6.31µM*	?	2.0%	15.4%	2.7%	1.0%
Cc1nc(N2CCc3ccccc3C2)[nH]c(=O)c1Cc1ccccc1	8.3%	i	13.2%	2.8%	3.8%	5.4%
O=C(c1nc2ncccn2n1)N1CCOc2ccc(C(O)C(c3ccccc3)c3ccccc3)cc2C1 (stereo not drawn)	·	i	·	·	·	·
Cc1ccc2c(c1)C(=O)C(=O)N2CCOc1ccccc1	18.3%	?	?	20.6µM*	7.31µM*	-9.4%
COc1ccc(/C=C/c2nc3ccccc3n2C)cc1	?	i	-4.2%	4.61µM*	5.17µM*	-12.6%
Clc1ccc(CCNc2ncnc3c2c(-c2ccccc2)cn3-c2ccccc2)cc1	·	·	?	·	·	-31.9%
CCCSc1nsc(NC(=O)C(c2ccccc2)c2ccccc2)n1	?	i	17.8µM*	?	?	6.31µM*
SMILES	ATXN2 expr inh	S2 tox	TGFb SMAD3 inh	HT1080 IDH1KD tx	HT1080NT lethal	HepG2 tox
Oc1ccc(CN2CCCCC2)c2cccnc12	20µM*	12.6µM*	3.16µM*	1.41µM*	3.16µM*	-59.7%
Cc1ccc2c(c1)C(=O)C(=O)N2CCCOc1ccccc1C	-15.7%	?	?	-28.8%	?	-21.3%
COc1cc2c(cc1OC)C(=O)CC2	21.5%	i	·	·	·	·
Cc1ccc(-n2[nH]c(C)c(C=NCc3ccncc3)c2=O)cc1	28.9%	i	-9.0%	?	?	-109.3%
CCOc1ccccc1CN1CCN(Cc2cc3ccccc3[nH]2)CC1CCO (stereo not drawn)	-17.2%	i	-27.5%	?	23.1µM*	-32.6%
CCc1ccc(-n2nc(CO)c(C(=O)NC(C)c3ccc(Cl)cc3)n2)cc1 (stereo not drawn)	·	·	?	·	·	-4.3%
O=C(COC(=O)COc1ccccc1)Nc1ncc([N+](=O)[O-])s1	11.3%	i	-5.0%	-3.2%	4.4%	2.7%
CCCCCCCCCCCCCC(=O)Nc1ccc(/C=C/c2ccnc3ccccc23)cc1	·	·	4.2%	·	·	-8.3%
COc1ccc(-c2cn[nH]c2-c2ccc(OCc3ccccc3)cc2O)cc1OC	-26.4%	?	?	13µM*	?	-53.9%
Cc1cc(C(=O)N/N=C/c2ccc(N(C)C)cc2)c2ccccc2n1	?	?	-10.2%	3.26µM*	3.66µM*	-1.6%
CCCC[C@H](CN[C@@H](CNC)[C@H](C)CC)NCCC12CCC(CC1)C2	28.2µM*	28.2µM*	?	?	?	-102.1%
CC1CCC(C(C)C)C(OC(=O)Cn2c(-c3ccccc3)[n+](C)c3ccccc32)C1 (stereo not drawn)	?	?	5.62µM*!	9.2µM*	?	-53.0%
c1ccc(-c2cn3nc4c(nc3n2)CCCC4)cc1	5.62µM*	·	-1.2%	?	?	-31.4%
O=C(NNc1ccccc1)C(=O)NNc1ccccc1	-23.8%	?	-8.4%	1.16µM*	-18.1%	-1.4%
Cc1cnc(-c2cc(N3CCN(C(=O)CCS(C)(=O)=O)CC3)ncc2Cl)c(C)c1	5.7%	·	·	·	·	·
CCCCN(CC)CCCNC(=O)c1cc2c(=O)n(CC)c3ccccc3c2s1	?	?	12.6µM*	29.1µM*	18.4µM*	-99.6%
Cn1c(=O)cc(SCC(=O)NCc2ccc(F)cc2)c2ccc(Cl)cc21	5.5%	i	-4.6%	·	·	-20.1%
COc1ccc(C(N)c2csc(Nc3nncc4ccccc34)n2)cc1 (stereo not drawn)	-31.8%	?	12.6µM*	?	?	-65.6%
CC(C)(c1ccccc1)c1ccc(OCCCN2CCNCC2)cc1	-29.7%	?	0.0%	20.6µM*	-5.3%	22.4µM*
